Data on 20 compounds can be found in PubChem BioAssay.

SMILES strings stand for the structures.

The nature of the first assay: blockers of polyQ-driven CASP3 activation – cell-based (AID 1583). As to conditions: polyglutamine-induced caspase-3 activation, cell assay; stronger effect = higher value;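 tested at 10 µM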.
Regarding `O=c1c(-c2ccc(O)cc2)coc2cc(O)ccc12`, the inhibition (commonly the drop in the measured response relative to a control, in per cent) was -30.4%.

`N#Cc1ccc2c(c1)N(CCCN1CCC(O)CC1)c1ccccc1S2`: the inhibition is -41.8%.

With `CON`, the inhibition was -5.62%.

In the case of `CC(C)=CCc1c2c(c3occ(-c4ccc(O)c(O)c4)c(=O)c3c1O)C=CC(C)(C)O2`, the inhibition is -8.52%.

Regarding `C=NC(C(=O)NC1C(=O)N2C1SC(C)(C)C2C(=O)O)c1ccccc1` (stereo not given), the inhibition worked out at 15.2%.

As to `O=C1C=CC(=C(c2ccc(O)cc2)c2ccc(O)cc2)C=C1`, the inhibition was found to be 28.5%.

Take `NC1=NCCN1CC(=O)O`: the inhibition was found to be 26.8%.

Turning to `CC(=O)c1c(O)c(C)c(O)c2c1OC1=CC(=O)C(C(C)=O)C(=O)C12C` (stereo not given), the inhibition was 59.1%.

With `CC(=O)N[C@@H]1[C@@H](O)[C@H](O)[C@@H](CO)O[C@H]1O`, the inhibition was 0.38%.

`NC(Cn1ccc(=O)c(O)c1)C(=O)O` (stereo not given): the inhibition is -4.48%.

As for `C[C@]12CCC3c4ccc(OS(=O)(=O)O)cc4CCC3C1CC[C@H]2O` (stereo not given in full), the inhibition is 8.2%.

Regarding `CCN1CCCC1CNC(=O)c1cc(S(N)(=O)=O)ccc1OC` (stereo not given), the inhibition was 17.6%.

Take `NC1(C(=O)O)CCCC1`: the inhibition came to 20.1%.

Take `O=C1c2ccc(O)c(O)c2C(=O)c2c(O)ccc(O)c21`: the inhibition is -8.08%.

Turning to `O=C(O)c1cc(=O)c2cccc(O)c2[nH]1`, the inhibition is -21.7%.

Consider `COc1cc(OC)c2ccc(=O)oc2c1`, for which the inhibition was -1.21%.

In the case of `COc1cc(C)c2c(=O)cc(-c3ccccc3)oc2c1`, the inhibition was determined as 15.2%.

As for `O=C(O)c1cc([N+](=O)[O-])ccc1NCCCc1ccccc1`, the inhibition stood at 58.5%.

As to `NC(=O)c1cccc(N)c1`, the inhibition was -48.2%.

`COc1c(OC)c2occc2c2oc(=O)ccc12`: the inhibition is -21%.

The nature of another assay: yeast 75Q aggregation reduction – 75Q-TubU reporter (AID 1593). Particulars: Yeast 75Q polyglutamine aggregation reporter.
In the case of `O=c1c(-c2ccc(O)cc2)coc2cc(O)ccc12`, the score stood at 1.

As for `N#Cc1ccc2c(c1)N(CCCN1CCC(O)CC1)c1ccccc1S2`, the score was 1.21.

In turn, `CON` had a score of 1.4.

The compound `CC(C)=CCc1c2c(c3occ(-c4ccc(O)c(O)c4)c(=O)c3c1O)C=CC(C)(C)O2` displayed a score of -0.59.

Take `C=NC(C(=O)NC1C(=O)N2C1SC(C)(C)C2C(=O)O)c1ccccc1` (stereo not given): the score came out at 0.85.

Turning to `O=C1C=CC(=C(c2ccc(O)cc2)c2ccc(O)cc2)C=C1`, the score worked out at 1.1.

For the compound `NC1=NCCN1CC(=O)O`, the score was 1.43.

`CC(=O)c1c(O)c(C)c(O)c2c1OC1=CC(=O)C(C(C)=O)C(=O)C12C` (stereo not given): the score was found to be 0.79.

The compound `CC(=O)N[C@@H]1[C@@H](O)[C@H](O)[C@@H](CO)O[C@H]1O` came in with a score of 1.2.

As for `NC(Cn1ccc(=O)c(O)c1)C(=O)O` (stereo not given), the score was found to be 0.73.

Compound `C[C@]12CCC3c4ccc(OS(=O)(=O)O)cc4CCC3C1CC[C@H]2O` (stereo not given in full) yielded a score of 1.49.

In turn, `CCN1CCCC1CNC(=O)c1cc(S(N)(=O)=O)ccc1OC` (stereo not given) registered a score of 1.43.

Take `NC1(C(=O)O)CCCC1`: the score is 1.21.

In turn, `O=C1c2ccc(O)c(O)c2C(=O)c2c(O)ccc(O)c21` yielded a score of 1.47.

On to `O=C(O)c1cc(=O)c2cccc(O)c2[nH]1`, for which the score came to 0.98.

Compound `COc1cc(OC)c2ccc(=O)oc2c1` registered a score of 0.96.

For the compound `COc1cc(C)c2c(=O)cc(-c3ccccc3)oc2c1`, the score is -1.86.

Regarding `O=C(O)c1cc([N+](=O)[O-])ccc1NCCCc1ccccc1`, the score stood at 0.73.

The compound `NC(=O)c1cccc(N)c1` showed a score of 1.17.

As to `COc1c(OC)c2occc2c2oc(=O)ccc12`, the score stood at 0.45.
